Hit rate of the full screen: of about 24,000 compounds, about 65 (0.3%) were called active. The sample holds actives, similar compounds and a random draw of the others, so the mix is not that of the screen.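 The calls were made as follows: active = share of bacteria positive for the green fluorescent reporter and its mean brightness both inhibited by 50% or more; inactive = the rest, inconclusive results apart.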

We go through 42 compounds from PubChem BioAssay AID527 (NMMLSC, 2006).

The nature of the test: blockers of AIP-driven agr signalling in S. aureus – RNAIII-GFP reporter, flow cytometry, primary screen (AID 527).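 Also: 0% = AIP-stimulated control and 100% = unstimulated bacteria without AIP.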 Conditions: S. aureus RN6390 RNAIII-GFP reporter, AIP-induced, flow cytometry 3 h, at 2 µM, stronger effect = higher value. (In flow cytometry, cells or beads pass a laser one at a time.)
The mark [1] stands for this setting: measured here: inhibition of GFP MFI.

Turning to `COc1cc2cc(CN(CCN3CCCC3)C(=O)Nc3ccccc3Cl)c(=O)[nH]c2cc1OC`, the inhibition is -3.5% (inactive). Moreover, the inhibition under setting [1] turned out to be -20.1%.

With `CCOc1ccc(-c2nnn(CC(=O)N3CCN(c4ccc(F)cc4)CC3)n2)cc1OCC`, the inhibition is 0.7% (inactive). Further, under setting [1], the inhibition was 1.3%.

Consider `c1ccc(-c2cn3cccnc3n2)cc1`, for which the inhibition was -2.7% (inactive). The inhibition under setting [1] is -34.3%.

Take `Cc1cc(=O)n2nc(N3CCCC3C(=O)NCCCN3CC(C)CC(C)C3)sc2n1` (centres undefined): the inhibition is 2.5% (inactive). Moreover, the inhibition under setting [1] was 17.6%.

Regarding `CCCOC(=O)c1cc2ccccc2oc1=O`, the inhibition is 3.4% (inactive). In addition, the inhibition under setting [1] came out at 8.3%.

Turning to `O=C(CC(NS(=O)(=O)c1ccc(Cl)cc1)c1ccco1)NC1CCCC1` (centres undefined), the inhibition is 7.7% (inactive). Besides, the inhibition under setting [1] amounted to 13.1%.

With `Cc1ccc(CNC(=O)C2CCCN(S(C)(=O)=O)C2)cc1` (centres undefined), the inhibition was 0.6% (inactive). Moreover, under setting [1], the inhibition was 10%.

For `CC(=O)C1C(c2cccc(Oc3ccccc3)c2)NC(=O)NC1(O)C(F)(F)F` (centres undefined), the inhibition is 18.4% (inactive). In addition, under setting [1], the inhibition is 32%.

`CC(C)(C)n1nc2c(c1NC(=O)c1ccc(S(=O)(=O)N3CCCC3)cc1)CS(=O)C2` (centres undefined): the inhibition was -6.3% (inactive). The inhibition under setting [1] worked out at -9.9%.

As for `CCOc1ccc(NC(=O)CC2NCCNC2=O)cc1` (centres undefined), the inhibition was 0.5% (inactive). In addition, the inhibition under setting [1] was 16.7%.

`COc1cccc(CN2C(=O)CCC2(C)C(=O)NC2CCCCCC2)c1` (centres undefined): the inhibition is -1.4% (inactive). The inhibition under setting [1] is -12.5%.

With `O=C(O)Cc1ccc(-c2ccccc2)cc1`, the inhibition is -0.8% (inactive). The inhibition under setting [1] was 3.1%.

Consider `COCCCNC(=O)c1ccc2c(c1)ncn2-c1ccccc1OC`, for which the inhibition is -3.4% (inactive). Also, the inhibition under setting [1] was -5.1%.

Take `CC(=O)Oc1cc2c(C(=O)NCCN3CCOCC3)c(C)oc2c2ccccc12`: the inhibition is -5.9% (inactive). Further, the inhibition under setting [1] came to -9.9%.

As to `CSc1cccc(NC(=O)C2CCCN2S(=O)(=O)c2ccc3c(c2)CCC(=O)N3)c1` (centres undefined), the inhibition was 8.9% (inactive). In addition, the inhibition under setting [1] is 21%.

Regarding `COc1cccc(-c2nnc(NC(=O)c3ccc(S(=O)(=O)N(CC(C)C)CC(C)C)cc3)o2)c1`, the inhibition is 14.3% (inactive). Moreover, the inhibition under setting [1] was 15.6%.

For the compound `Cc1ccc(S(=O)(=O)N2C3C=CC(C3)C2C(=O)O)cc1` (centres undefined), the inhibition is -5.7% (inactive). Also, the inhibition under setting [1] was -28.5%.

For the compound `CCCCN(CC)C(=O)CN(C)S(=O)(=O)c1cccc2nsnc12`, the inhibition is -1.2% (inactive). The inhibition under setting [1] was -4.3%.

As to `Cc1cccc(N2CCN(C(=O)C3CCN(S(=O)(=O)c4cnc[nH]4)CC3)CC2)c1C`, the inhibition is -9.8% (inactive). Also, the inhibition under setting [1] was -17%.

Take `COc1cccc(N(C(=O)c2ccn[nH]2)C2(C(=O)Nc3c(C)cccc3C)CCCCC2)c1`: the inhibition was 5.5% (inactive). In addition, under setting [1], the inhibition was -8%.

For the compound `COCCCNC(=O)CSc1nc2ccc(N3CCOCC3)cc2c(=O)n1CCc1ccccc1`, the inhibition was 10.2% (inactive). Under setting [1], the inhibition is 33.4%.

Take `Cc1ccc(-c2nc(CS(=O)CC(=O)N3CCN(c4ncccn4)CC3)c(C)o2)cc1` (centres undefined): the inhibition was -2.1% (inactive). Under setting [1], the inhibition is -1.4%.

With `CCOc1cc(/C=N/n2cnnc2)c(Br)cc1O`, the inhibition was -1.6% (inactive). Besides, under setting [1], the inhibition was found to be -8.8%.

For `COC(=O)c1ccc(NC(=O)CSc2nnc(Cc3cccn3C)n2-c2ccc(F)cc2)cc1`, the inhibition is 0.7% (inactive). The inhibition under setting [1] amounted to 2.8%.

On to `O=C(NCCc1ccccn1)c1ccc(COc2ccccc2)o1`, for which the inhibition was -0.4% (inactive). Further, under setting [1], the inhibition was found to be -1.9%.

As for `Cc1nn(-c2ccccc2)c2c1C(=O)NC(=O)C(C)(C)C2`, the inhibition was 4.5% (inactive). Further, the inhibition under setting [1] was 27.5%.

Regarding `O=C(CN1CCOCC1)N1CCCc2c1c(=O)oc1ccc(OCc3ccccc3)cc21`, the inhibition is 7.9% (inactive). Also, under setting [1], the inhibition is 27.4%.

As to `CC(=O)c1cccc(S(=O)(=O)N2CCC(n3nnc4cc(F)ccc43)CC2)c1`, the inhibition is -1.4% (inactive). Besides, the inhibition under setting [1] was -26.3%.

For the compound `CC(c1ccco1)N(C(=O)c1ccc(S(=O)(=O)N2CCCCC2)cc1)c1ccccn1` (centres undefined), the inhibition is -0.6% (inactive). For the same compound, the inhibition under setting [1] is 4.5%.

Turning to `COc1cccc(N2C(=O)C3CCCN3C2c2ccc(F)cc2)c1` (centres undefined), the inhibition is -4.7% (inactive). Further, the inhibition under setting [1] was -8.4%.

Consider `COc1cccc(OCC(O)CN2CCN(CCO)CC2)c1` (centres undefined), for which the inhibition was -2% (inactive). The inhibition under setting [1] is -8.9%.

Turning to `Cc1ccccc1S(=O)(=O)Cc1ccc(C(=O)NCCN2CCCCC2C)o1` (centres undefined), the inhibition is 1.5% (inactive). Besides, under setting [1], the inhibition worked out at -6.9%.

In the case of `COCCNC(=S)c1ccc(OC)cc1`, the inhibition was -3.4% (inactive). Moreover, the inhibition under setting [1] was found to be -6.1%.

As to `CCCNC(=O)Nc1ccccc1C(=O)Nc1ccc(OC)cc1`, the inhibition was 1.7% (inactive). The inhibition under setting [1] is 13.6%.

`CC(=O)c1cc2c(cc1NC(=O)CN1CCCCCC1)OCO2`: the inhibition was -3.5% (inactive). Moreover, the inhibition under setting [1] is -12.2%.

Regarding `CCOc1ccc(NCCC(=O)c2ccc3c(c2)OCO3)cc1`, the inhibition is -0.1% (inactive). Further, under setting [1], the inhibition was 10.4%.

On to `Cc1cccc(C(=O)OCC(=O)Nc2sc3c(c2C#N)CCC3)c1`, for which the inhibition was 0% (inactive). Under setting [1], the inhibition was determined as -2%.

On to `Cc1ccc(C(c2sc3nc(C)nn3c2O)N2CCN(c3ccc(F)cc3)CC2)cc1` (centres undefined), for which the inhibition is 1.8% (inactive). In addition, the inhibition under setting [1] was -4.2%.

With `O=C(CN1C(=O)CSc2ncccc21)N1CCOCC1`, the inhibition is -5.1% (inactive). Further, the inhibition under setting [1] is -14.2%.

Consider `CCn1cc(C(=O)N2CC=C(c3ccccc3)CC2)c(=O)c2ccc(C)nc21`, for which the inhibition was 17.2% (inactive). The inhibition under setting [1] was 30.6%.

Take `Cc1nc(NC(=O)CCC(=O)O)sc1C(=O)N(C)C`: the inhibition was -4.1% (inactive). Moreover, the inhibition under setting [1] is -15.4%.

For the compound `Cc1c(NC(=O)C(C)OC(=O)c2cc3c4ccccc4n(C)c3s2)c(=O)n(-c2ccccc2)n1C` (centres undefined), the inhibition was 0.6% (inactive). The inhibition under setting [1] was 3.3%.

In general, inhibition refers to the drop in the measured response relative to a control, in per cent.
